# The supplement of paper PMC10849652
# About 7,900 targets were measured; listed, in parts, are those with a hit and a random draw of the rest. About 0.6% of all pairs of compound and target were hits. Unmarked numbers belong to inactive results.
# Legend:
# Assay in all cases: log2 fold change, soluble protein after heating vs DMSO (PISA); higher = thermal stabilisation; K562 cells, 10 uM, 30 min; active = over 0.2 and 3.5 SD of the protein, either way, in both replicates (recomputed)
# [1] = compound: NC(=O)Nc1cc(-c2cccc(F)c2)sc1C(=O)N[C@H]1CCCNC1
# Procedure, shortened: (§1)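 K562 cells at 2×10^6 cells/mL were treated with 10 μM compound for 30 min. Aliquots were heated for 3 min across 48°C-58°C, pooled, and extracted in PBS with 0.5% NP-40 at 4°C; soluble protein was the supernatant after 21,000xg for 90 min. Soluble protein was quantified by TMTpro 16plex LC-MS/MS with channel sums equalised, and reported as log2 fold change in thermal stability against DMSO controls, with values from duplicates.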
# [2] = compound: NC(=O)c1cnc(N[C@@H]2CCCC[C@@H]2N)nc1Nc1cccc(-n2nccn2)c1
# Procedure, shortened: as §1
# [3] = compound: NC1(c2ccc(-c3nc4ccn5c(=O)[nH]nc5c4cc3-c3ccccc3)cc2)CCC1
# Procedure, shortened: as §1
# [4] = compound: NCC(=O)Nc1ccc(-n2nc(C(F)(F)F)cc2-c2ccc3c(ccc4ccccc43)c2)cc1
# Procedure, shortened: as §1
# entinostat = compound: Nc1ccccc1NC(=O)c1ccc(CNC(=O)OCc2cccnc2)cc1 [entinostat]
# Procedure, shortened: as §1
# vorinostat = compound: O=C(CCCCCCC(=O)Nc1ccccc1)NO [vorinostat]
# Procedure, shortened: as §1
# citarinostat = compound: O=C(CCCCCCNC(=O)c1cnc(N(c2ccccc2)c2ccccc2Cl)nc1)NO [citarinostat]
# Procedure, shortened: as §1
# silmitasertib = compound: O=C(O)c1ccc2c(c1)nc(Nc1cccc(Cl)c1)c1ccncc12 [silmitasertib]
# Procedure, shortened: as §1
# [5] = compound: O=C1NC(=O)C(c2cnc3ccccn23)=C1c1cn2c3c(cc(F)cc13)CN(C(=O)N1CCCCC1)CC2
# Procedure, shortened: as §1
# [6] = compound: c1cc(OCCN2CCCCC2)cc(-c2n[nH]c3ccc(-c4nnc[nH]4)cc23)c1
# Procedure, shortened: as §1
# entospletinib = compound: c1cn2cc(-c3ccc4cn[nH]c4c3)nc(Nc3ccc(N4CCOCC4)cc3)c2n1 [entospletinib]
# Procedure, shortened: as §1
# UniProt O00763, sequence (O00763 whole entry, looked up): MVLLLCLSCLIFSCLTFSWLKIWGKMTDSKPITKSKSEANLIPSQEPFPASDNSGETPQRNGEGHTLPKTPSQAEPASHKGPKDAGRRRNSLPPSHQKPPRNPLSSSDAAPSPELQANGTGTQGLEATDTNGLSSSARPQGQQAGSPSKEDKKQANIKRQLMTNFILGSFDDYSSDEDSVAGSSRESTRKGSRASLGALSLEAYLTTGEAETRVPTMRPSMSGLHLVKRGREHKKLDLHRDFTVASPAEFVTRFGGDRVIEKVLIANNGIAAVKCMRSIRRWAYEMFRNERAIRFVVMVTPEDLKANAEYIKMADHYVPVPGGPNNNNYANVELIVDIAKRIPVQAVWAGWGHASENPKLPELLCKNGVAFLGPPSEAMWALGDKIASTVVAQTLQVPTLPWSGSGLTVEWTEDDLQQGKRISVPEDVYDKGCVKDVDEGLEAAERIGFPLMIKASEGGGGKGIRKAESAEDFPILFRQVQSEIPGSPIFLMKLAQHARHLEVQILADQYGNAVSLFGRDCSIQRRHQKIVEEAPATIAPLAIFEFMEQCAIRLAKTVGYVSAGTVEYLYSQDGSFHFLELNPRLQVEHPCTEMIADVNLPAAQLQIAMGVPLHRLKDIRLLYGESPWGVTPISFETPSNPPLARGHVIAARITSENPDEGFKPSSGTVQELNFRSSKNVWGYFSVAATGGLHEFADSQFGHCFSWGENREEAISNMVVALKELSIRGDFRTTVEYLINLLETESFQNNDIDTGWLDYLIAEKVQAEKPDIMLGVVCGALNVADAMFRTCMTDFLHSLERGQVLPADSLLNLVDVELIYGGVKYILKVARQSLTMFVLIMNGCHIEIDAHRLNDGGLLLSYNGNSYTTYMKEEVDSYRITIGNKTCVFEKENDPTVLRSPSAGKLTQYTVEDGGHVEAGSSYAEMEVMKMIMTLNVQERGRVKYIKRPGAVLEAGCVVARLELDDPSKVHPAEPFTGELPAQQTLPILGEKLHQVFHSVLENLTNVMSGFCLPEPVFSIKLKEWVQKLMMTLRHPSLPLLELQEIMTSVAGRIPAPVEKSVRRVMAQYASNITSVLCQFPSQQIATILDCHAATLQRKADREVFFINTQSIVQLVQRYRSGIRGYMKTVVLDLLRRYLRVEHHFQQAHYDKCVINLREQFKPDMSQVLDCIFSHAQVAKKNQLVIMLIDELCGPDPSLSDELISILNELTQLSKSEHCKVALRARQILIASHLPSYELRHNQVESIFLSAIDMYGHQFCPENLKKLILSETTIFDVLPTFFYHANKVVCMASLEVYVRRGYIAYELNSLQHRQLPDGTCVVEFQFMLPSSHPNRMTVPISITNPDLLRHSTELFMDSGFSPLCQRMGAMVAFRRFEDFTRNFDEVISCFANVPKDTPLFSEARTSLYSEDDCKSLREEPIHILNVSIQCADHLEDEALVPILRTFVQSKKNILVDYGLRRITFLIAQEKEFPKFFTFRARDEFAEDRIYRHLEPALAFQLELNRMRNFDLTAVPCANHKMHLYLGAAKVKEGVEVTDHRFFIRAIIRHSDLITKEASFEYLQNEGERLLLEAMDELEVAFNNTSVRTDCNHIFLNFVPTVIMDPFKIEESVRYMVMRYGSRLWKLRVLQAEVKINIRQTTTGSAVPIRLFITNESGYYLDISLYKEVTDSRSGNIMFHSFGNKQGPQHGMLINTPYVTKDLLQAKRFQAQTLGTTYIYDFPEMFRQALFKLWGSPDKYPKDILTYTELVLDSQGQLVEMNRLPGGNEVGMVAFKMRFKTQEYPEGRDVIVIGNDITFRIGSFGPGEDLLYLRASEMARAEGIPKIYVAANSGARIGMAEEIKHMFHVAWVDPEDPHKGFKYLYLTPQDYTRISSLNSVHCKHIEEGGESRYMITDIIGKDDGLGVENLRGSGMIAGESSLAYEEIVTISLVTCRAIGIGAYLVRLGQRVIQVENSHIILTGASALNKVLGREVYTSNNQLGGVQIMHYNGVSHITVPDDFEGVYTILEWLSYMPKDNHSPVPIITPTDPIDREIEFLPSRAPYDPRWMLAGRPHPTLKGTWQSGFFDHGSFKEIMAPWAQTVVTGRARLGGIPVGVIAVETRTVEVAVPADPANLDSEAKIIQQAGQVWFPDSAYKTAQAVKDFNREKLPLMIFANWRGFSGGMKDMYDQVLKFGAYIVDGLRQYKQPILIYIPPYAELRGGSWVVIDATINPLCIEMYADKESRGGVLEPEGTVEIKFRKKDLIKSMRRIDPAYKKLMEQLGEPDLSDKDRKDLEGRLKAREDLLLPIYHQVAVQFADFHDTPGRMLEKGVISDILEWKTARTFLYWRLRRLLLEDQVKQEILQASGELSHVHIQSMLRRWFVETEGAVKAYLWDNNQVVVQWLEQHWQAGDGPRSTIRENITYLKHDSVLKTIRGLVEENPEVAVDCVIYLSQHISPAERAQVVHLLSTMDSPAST
# UniProt Q9UJX6, sequence (Q9UJX6 whole entry, looked up): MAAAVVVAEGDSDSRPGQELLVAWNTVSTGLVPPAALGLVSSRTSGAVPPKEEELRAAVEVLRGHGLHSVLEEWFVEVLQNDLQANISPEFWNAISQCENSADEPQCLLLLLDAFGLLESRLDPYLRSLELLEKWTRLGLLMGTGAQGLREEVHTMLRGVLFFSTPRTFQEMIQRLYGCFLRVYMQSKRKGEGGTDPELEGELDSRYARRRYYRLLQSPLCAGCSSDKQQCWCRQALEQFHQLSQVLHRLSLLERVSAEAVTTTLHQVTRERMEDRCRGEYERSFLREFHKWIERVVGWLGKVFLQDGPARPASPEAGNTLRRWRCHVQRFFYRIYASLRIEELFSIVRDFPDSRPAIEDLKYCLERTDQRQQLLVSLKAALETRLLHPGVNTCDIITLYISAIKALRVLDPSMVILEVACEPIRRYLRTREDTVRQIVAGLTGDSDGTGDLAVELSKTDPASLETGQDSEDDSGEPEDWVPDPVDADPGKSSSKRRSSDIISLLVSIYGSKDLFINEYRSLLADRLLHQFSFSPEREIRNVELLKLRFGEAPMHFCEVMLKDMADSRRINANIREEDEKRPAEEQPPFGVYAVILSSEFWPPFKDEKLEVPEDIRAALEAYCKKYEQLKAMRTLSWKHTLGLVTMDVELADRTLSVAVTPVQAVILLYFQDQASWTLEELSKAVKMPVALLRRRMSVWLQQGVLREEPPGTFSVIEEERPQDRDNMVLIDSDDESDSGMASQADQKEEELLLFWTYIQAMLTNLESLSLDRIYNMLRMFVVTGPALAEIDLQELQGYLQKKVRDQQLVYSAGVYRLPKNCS
# UniProt Q9Y6D6, sequence (Q9Y6D6 whole entry, looked up): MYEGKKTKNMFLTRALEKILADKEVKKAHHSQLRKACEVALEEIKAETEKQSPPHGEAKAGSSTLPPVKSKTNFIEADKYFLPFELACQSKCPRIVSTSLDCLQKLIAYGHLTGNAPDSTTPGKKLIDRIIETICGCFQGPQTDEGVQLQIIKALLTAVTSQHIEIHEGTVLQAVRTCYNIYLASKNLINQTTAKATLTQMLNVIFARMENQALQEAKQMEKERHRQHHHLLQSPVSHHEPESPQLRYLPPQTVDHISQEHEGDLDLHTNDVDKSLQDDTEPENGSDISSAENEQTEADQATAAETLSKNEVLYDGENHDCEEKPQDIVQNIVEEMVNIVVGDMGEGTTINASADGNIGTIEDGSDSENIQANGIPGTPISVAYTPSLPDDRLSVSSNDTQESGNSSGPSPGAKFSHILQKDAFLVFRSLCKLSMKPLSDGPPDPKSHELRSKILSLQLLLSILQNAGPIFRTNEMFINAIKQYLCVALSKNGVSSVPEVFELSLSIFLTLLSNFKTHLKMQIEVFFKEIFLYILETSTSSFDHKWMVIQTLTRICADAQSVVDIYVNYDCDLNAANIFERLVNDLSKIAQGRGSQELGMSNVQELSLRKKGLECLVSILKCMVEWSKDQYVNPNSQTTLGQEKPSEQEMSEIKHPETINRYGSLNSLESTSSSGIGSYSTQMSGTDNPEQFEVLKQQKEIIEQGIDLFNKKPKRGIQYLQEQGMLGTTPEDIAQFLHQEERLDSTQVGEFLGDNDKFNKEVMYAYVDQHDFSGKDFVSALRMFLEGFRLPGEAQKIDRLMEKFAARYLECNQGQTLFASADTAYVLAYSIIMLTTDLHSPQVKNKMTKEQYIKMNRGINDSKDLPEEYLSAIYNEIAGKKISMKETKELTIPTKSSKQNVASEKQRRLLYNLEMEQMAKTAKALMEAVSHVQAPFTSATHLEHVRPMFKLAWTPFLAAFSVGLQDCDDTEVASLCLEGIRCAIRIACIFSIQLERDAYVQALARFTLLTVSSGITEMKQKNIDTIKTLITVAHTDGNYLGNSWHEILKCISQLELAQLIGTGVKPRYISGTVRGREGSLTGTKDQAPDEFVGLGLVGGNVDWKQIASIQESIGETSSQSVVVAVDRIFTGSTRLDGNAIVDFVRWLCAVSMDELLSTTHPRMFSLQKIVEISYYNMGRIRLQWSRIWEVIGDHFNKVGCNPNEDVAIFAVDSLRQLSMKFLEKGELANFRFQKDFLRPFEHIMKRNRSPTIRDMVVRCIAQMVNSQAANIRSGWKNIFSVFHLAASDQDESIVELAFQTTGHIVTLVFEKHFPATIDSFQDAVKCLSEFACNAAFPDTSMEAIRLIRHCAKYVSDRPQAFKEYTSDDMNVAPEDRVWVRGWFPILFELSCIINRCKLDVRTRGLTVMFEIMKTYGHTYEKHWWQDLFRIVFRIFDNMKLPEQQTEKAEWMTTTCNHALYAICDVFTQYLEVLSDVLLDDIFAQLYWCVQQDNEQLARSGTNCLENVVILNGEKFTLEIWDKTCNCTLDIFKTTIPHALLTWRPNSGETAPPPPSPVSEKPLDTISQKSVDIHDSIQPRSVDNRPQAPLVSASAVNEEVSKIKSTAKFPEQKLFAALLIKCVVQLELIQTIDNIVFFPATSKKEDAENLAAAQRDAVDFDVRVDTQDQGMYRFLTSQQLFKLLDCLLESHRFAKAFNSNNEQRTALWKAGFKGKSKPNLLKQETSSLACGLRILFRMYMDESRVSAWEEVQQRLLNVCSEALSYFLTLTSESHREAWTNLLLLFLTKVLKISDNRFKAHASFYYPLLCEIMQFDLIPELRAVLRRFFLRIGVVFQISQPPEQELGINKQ
Target,log2 fold change [1],log2 fold change [2],log2 fold change [3],log2 fold change [4],log2 fold change (entinostat),log2 fold change (vorinostat),log2 fold change (citarinostat),log2 fold change (silmitasertib),log2 fold change [5],log2 fold change [6],log2 fold change (entospletinib)
ATP7B (UniProt P35670),-0.051,-0.139,-0.111,-0.15,-0.003,0.035,0.005,0.036,-0.036,-0.023,0.012
ARL3 (UniProt P36405),0.02,-0.005,-0.051,0.006,-0.024,-0.013,0.05,0,-0.001,-0.022,0.008
AHSA1 (UniProt O95433),-0.002,-0.005,-0.131,-0.043,0.022,0.013,0.026,0.019,-0.009,-0.003,-0.017
ABHD16A (UniProt O95870),-0.026,0.026,0.113,0.049,-0.02,0.055,0.026,-0.022,0.005,0.008,0.002
APOB (UniProt P04114),-0.206,-0.387,-0.621 (active),-0.806 (active),0.042,-0.009,0.015,0.068,0.001,0.056,0.04
ADPRHL2 (UniProt Q9NX46),-0.022,-0.02,-0.056,-0.045,0.027,-0.039,0.076,-0.045,-0.028,0.055,0.024
ATP1B3 (UniProt P54709),-0.065,-0.011,0.066,0.004,-0.041,-0.007,0.037,0.002,-0.057,-0.088,-0.031
ACSL3 (UniProt O95573),0.009,-0.041,-0.095,-0.042,0.047,0.049,0.047,0.074,-0.045,0.028,-0.06
ACSL4 (UniProt O60488),-0.087,-0.097,-0.057,-0.023,0.081,0.029,0.044,0.149,0.003,0.017,0.009
ARHGAP1 (UniProt Q07960),-0.068,-0.048,-0.003,-0.051,0.016,0.012,0.009,0.014,-0.024,-0.093,0.011
ATL2 (UniProt Q8NHH9),-0.021,-0.03,-0.165,-0.094,-0.025,0.017,-0.023,-0.004,-0.025,-0.058,0.016
ARL1 (UniProt P40616),0.142,0.055,-0.173,-0.019,0.031,0.149,0.161,0.006,0.04,0.007,-0.139
ACIN1 (UniProt Q9UKV3),-0.013,-0.038,0.003,-0.062,-0.024,0.035,0.035,-0.124,0.013,-0.084,-0.008
BZW2 (UniProt Q9Y6E2),0.019,-0.055,-0.225,-0.066,0.047,-0.003,0.044,-0.001,-0.044,-0.069,0.002
ALKBH4 (UniProt Q9NXW9),-0.009,-0.051,-0.427 (active),0.097,-0.058,-0.031,0.079,0.165,0,-0.014,-0.029
ARFGEF1 (UniProt Q9Y6D6),0.028,0.121,-0.023,0.006,-0.044,0.02,0.009,0.065,0.023,0.069,-0.009
ACO2 (UniProt Q99798),0.017,-0.04,-0.142,-0.012,0.039,0.023,0.057,0.001,-0.058,-0.042,-0.008
APPL1 (UniProt Q9UKG1),-0.032,-0.012,-0.023,-0.043,-0.053,0.009,0.04,0.022,-0.046,0.07,0.027
AUP1 (UniProt Q9Y679),-0.013,-0.082,-0.236 (active),-0.107,0.061,0.135,0.067,0.019,0.064,-0.051,-0.025
ALDH1B1 (UniProt P30837),0,-0.039,-0.065,-0.054,-0.019,0.281 (active),0.051,-0.037,-0.015,0.058,-0.018
ANKRD29 (UniProt Q8N6D5),-0.044,-0.181,-0.337,-0.119,-0.03,0.061,-0.002,0.039,-0.2,-0.051,-0.152
AGO1 (UniProt Q9UL18),0.108,0.011,0.049,0.073,-0.012,-0.05,0.439 (active),0.12,-0.067,-0.413,-0.2
BCCIP (UniProt Q9P287),0.023,-0.008,-0.006,-0.04,-0.052,0.045,0.022,0.049,-0.012,-0.079,-0.036
ALDH9A1 isoform 3 (UniProt P49189),0.04,-0.025,-0.011,-0.05,0.003,-0.003,0.025,-0.045,-0.033,0.015,-0.017
ATP6V0A2 (UniProt Q9Y487),-0.002,-0.072,-0.143,-0.024,0.021,0,0.036,0.079,0.061,-0.043,0.009
BPHL (UniProt Q86WA6),-0.014,-0.081,0.255,-0.012,0.019,-0.04,-0.042,-0.045,-0.06,0.051,-0.01
BCCIP isoform 2 (UniProt Q9P287),0,-0.001,-0.096,-0.011,0.027,0.033,0.021,0.096,-0.029,-0.031,0.008

Target,log2 fold change [1],log2 fold change [2],log2 fold change [3],log2 fold change [4],log2 fold change (entinostat),log2 fold change (vorinostat),log2 fold change (citarinostat),log2 fold change (silmitasertib),log2 fold change [5],log2 fold change [6],log2 fold change (entospletinib)
BTAF1 (UniProt O14981),-0.024,-0.012,-0.152,-0.104,0.012,0.037,0.038,0.036,-0.062,0.079,-0.005
AFDN isoform 5 (UniProt P55196),-0.154,-0.009,-0.099,-0.025,0.008,0.019,0.079,-0.012,-0.052,-0.068,-0.041
ARGLU1 (UniProt Q9NWB6),-0.089,0.01,0.168,-0.08,-0.071,-0.061,0.026,-0.245,0.319,-0.208,-0.013
AP2M1 (UniProt Q96CW1),-0.293 (active),0.004,0.012,-0.003,-0.007,0.06,-0.004,0.029,-0.237 (active),-0.209,0.025
ATAD3B (UniProt Q5T9A4),0.017,-0.029,-0.089,-0.088,0.013,0.108,-0.016,0.005,0.248,-0.104,0.058
ADH5 (UniProt P11766),0.024,0.002,-0.006,0.021,-0.031,-0.013,0.015,-0.026,-0.03,-0.016,-0.025
BOP1 (UniProt Q14137),0.002,-0.027,0.04,-0.018,-0.004,0.107,0.035,0.038,-0.351 (active),-0.073,-0.063
ATAD1 (UniProt Q8NBU5),-0.036,-0.056,-0.015,-0.009,0.038,0.012,0.032,0.012,0.197,-0.053,0.022
ATP1A4 (UniProt Q13733),0.023,0.069,0.059,-0.03,-0.001,-0.002,0.121,0.007,0.176,-0.088,-0.065
ATP13A3 (UniProt Q9H7F0),-0.072,0.027,-0.082,0.039,0.026,-0.026,-0.033,0.048,0.02,-0.099,0.042
BRD8 (UniProt Q9H0E9),0.008,-0.107,0.038,-0.014,-0.041,-0.125,-0.12,0.038,0.022,-0.059,0.031
ATP9B (UniProt O43861),-0.58 (active),-0.028,0.052,-0.029,-0.24,-0.044,0.135,0.071,0.029,-0.048,-0.134
AP2A1 (UniProt O95782),-0.38 (active),0.061,0.041,0.026,-0.002,0.038,0.005,0.047,-0.275 (active),-0.227 (active),0.017
BTBD6 (UniProt Q96KE9),0.054,0.102,0.469,0.199,-0.039,0.081,0.273,-0.352,-0.011,0.118,0.056
ARFRP1 (UniProt Q13795),0.167,0.108,-0.173,0.067,0.117,0.054,0.025,0.013,-0.085,0.074,0.024
ADD3 isoform 2 (UniProt Q9UEY8),0.03,0.059,-0.009,-0.002,-0.018,-0.119,0.08,-0.002,0.019,-0.02,-0.066
AGPAT3 isoform 3 (UniProt Q9NRZ7),0.008,-0.044,-0.141,-0.041,0.004,0.004,0.029,0.008,-0.079,-0.044,-0.017
ARMC8 (UniProt Q8IUR7),-0.044,0.017,-0.087,0.002,-0.031,-0.031,0.057,0.058,0.026,-0.028,-0.011
ACSL5 isoform 3 (UniProt Q9ULC5),-0.007,-0.066,-0.042,-0.184,0.081,0.005,-0.035,0.002,-0.103,-0.052,-0.021
B4GALNT1 (UniProt Q00973),-0.001,-0.062,-0.093,0.092,0.02,0.003,0.538 (active),0.062,-0.095,0.064,0.074
ACACB (UniProt O00763),-0.02,-0.043,-0.047,0.084,0.076,0.082,0.131,0.119,0.222,-0.01,-0.077
ACP2 (UniProt P11117),-0.014,0.002,-0.124,0.018,-0.01,-0.003,0.05,0.069,-0.052,-0.102,-0.004
ABHD17A isoform 2 (UniProt Q96GS6),0.036,-0.119,-0.049,-0.078,-0.104,-0.04,0.036,-0.02,0.01,0.051,-0.076
ANAPC2 (UniProt Q9UJX6),0.079,-0.025,-0.063,-0.023,0.02,0.074,0.124,0.087,0.027,-0.049,-0.001
ATP2A3 isoform 2 (UniProt Q93084),-0.008,0.007,-0.096,-0.072,0.035,-0.018,0.019,0.068,-0.069,-0.05,-0.036
ARL2BP (UniProt Q9Y2Y0),-0.056,-0.108,-0.129,-0.088,-0.057,0.132,0.006,-0.02,0.108,0.046,-0.06
ALG11 (UniProt Q2TAA5),-0.052,0.032,-0.093,-0.019,0.01,-0.038,0.039,0.008,-0.002,-0.08,-0.005
